Screens as filed in PubChem BioAssay.
Rows were chosen to be rich in hits. Some 19% of all compounds tested hit in one or more screens of this group.
DT40 TDP1 no CPT = qHTS for Inhibitors of human tyrosyl-DNA phosphodiesterase 1 (TDP1): qHTS in cells in absence of CPT. Potency, µM (top dose mostly 46.2 µM), without a hit: at the top dose activity change, negative = growth inhibition, actives largely listed as inhibitors. DT40 Tdp1-/- hTDP1 cells, no CPT, ATP luminescence, 48 h. 15% of 420,000 active; further: potency means the concentration at half of the fitted maximal effect; on the % scale 0 is the no-effect control and ±100 the full control effect; nearly all actives have a fitted effect of over 55% in size
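Chicken DT40 Tdp1-/- cells complemented with human TDP1, screened without camptothecin (DMSO vehicle only), 400 cells/well. Compounds pin-transferred, cells incubated at 37 °C for at least 48 hr. Growth read as ATP-dependent luminescence (CellTiter-Glo, 30 min at RT).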
HepG2 tox = kills HepG2 cells in TGF-b inhibitor counter-screen. HepG2 CAGA-GFP viability, ATP luminescence, 18 h. Potency, µM (titrated, usually from 46.1 µM), for the others: at the highest dose activity change, negative = cytotoxicity, usual class: cytotoxic. 0.76% of 410,000 active. AID 588856; further: potency means the concentration at half of the fitted maximal effect
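HepG2 CAGA-GFP cells (1000/well, DMEM with 1% FBS) received compound, then TGF-beta at 500 pg/mL final, and were incubated 18 hours at 37 degrees C. Viability was read by CellTiter-Glo luminescence. Media-only wells were set as complete cell-killing and DMSO as no toxicity.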
TDP1 cell CPT = DT40-hTDP1 cell growth loss with CPT; chicken DT40 Tdp1-/-;hTDP1 cells + 20 nM CPT, ATP luminescence, 48 h; Potency, µM (doses to about 46.2 µM), inactives show at the top dose activity change, negative = growth inhibition, hits mostly inhibitors; 12% of 420,000 active; AID 686979; further: potency means the concentration at half of the fitted maximal effect; on the % scale 0 is the no-effect control and ±100 the full control effect; nearly all actives have a fitted effect of over 55% in size
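Chicken DT40 Tdp1-/- cells complemented with human TDP1, 400 cells/well, exposed to compounds plus 20 nM camptothecin for at least 48 h at 37 C; viability read as ATP content by CellTiter-Glo luminescence.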
S-ASM inh = inhibitors of human secretory acid sphingomyelinase | P17405 | placental ASM, HMU-PC fluorogenic substrate, 60 min | Potency, µM (doses to about 57.5 µM), for inactives: top-dose activity change, negative = inhibition, usual class: inhibitors | 0.006% of 340,000 active; further: potency means the concentration at half of the fitted maximal effect
Target sequence (P17405 47-631 limits assumed): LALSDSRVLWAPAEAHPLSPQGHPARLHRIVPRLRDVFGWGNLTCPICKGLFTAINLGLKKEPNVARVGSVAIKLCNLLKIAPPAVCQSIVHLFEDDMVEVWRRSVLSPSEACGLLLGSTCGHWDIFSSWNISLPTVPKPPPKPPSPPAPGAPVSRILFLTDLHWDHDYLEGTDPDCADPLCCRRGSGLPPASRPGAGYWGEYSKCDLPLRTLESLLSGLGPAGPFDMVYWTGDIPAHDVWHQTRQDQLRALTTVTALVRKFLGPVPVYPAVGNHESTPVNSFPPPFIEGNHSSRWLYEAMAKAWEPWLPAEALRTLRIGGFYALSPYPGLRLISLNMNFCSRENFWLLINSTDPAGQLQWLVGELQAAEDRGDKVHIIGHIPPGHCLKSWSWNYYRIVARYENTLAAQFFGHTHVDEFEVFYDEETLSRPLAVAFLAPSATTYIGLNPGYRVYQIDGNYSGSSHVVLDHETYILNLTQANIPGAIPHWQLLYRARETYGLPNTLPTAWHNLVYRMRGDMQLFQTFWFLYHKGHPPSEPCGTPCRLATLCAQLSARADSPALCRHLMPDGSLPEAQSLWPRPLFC
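HMU-PC0 cleavage (9 uM final) by human placental ASM, 60 min at 37 °C following 10 min compound exposure at RT; stopped at pH 10, fluorescence Ex 386/Em 447 nm.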
IL-1B inflam inh = blocks inflammasome-driven IL-1 beta release; THP-1 LPS/ATP IL-1B secretion, AlphaLISA, 16 h; active compounds read low; activity change, % at 57.5 µM; 4.7% of 360,000 active; in the data active means activity change below about -50%; inconclusive means mostly about -30% to -49%; further: on the % scale 0 is the no-effect control and ±100 the full control effect
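THP-1 cells pretreated 1 hr with compounds (up to 57.5 uM final), then stimulated with LPS (250 ng/mL final) plus ATP (1.25 mM final); secreted IL-1B measured by AlphaLISA after 16 hr, decreased signal indicating inhibition.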
TGFb SMAD3 inh = TGF-b pathway inhibition | 1.2% of 410,000 active | HepG2 CAGA-GFP TGF-b/SMAD3 reporter, GFP fluorescence, 18 h; TGF-beta stimulated, 500 pg/mL final | Potency, µM (titrated, usually from 46.1 µM), without a hit: top-dose activity, negative = inhibition, hits mostly inhibitors; further: potency means the concentration at half of the fitted maximal effect; on the % scale 0 is the no-effect control and ±100 the full control effect; nearly all actives have a fitted effect of over 65% in size
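Per well, imaged GFP fluorescence of HEPG2 CAGA-GFP cells gives the signal; cells get compound, then TGF-beta (500 pg/mL final), 18 h at 37 degrees C; %Activity versus -TGF-beta and +DMSO controls.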
* = called active by the depositor; u = inconclusive; x = no result shown; [ ] = dose if it differs, or a comment. Unless noted, the call rests on the fitted dose curve; in most records, active means well fitted curve in the direction sought with a large enough effect; inconclusive means small, poorly fitted or top-dose-only effect, or another doubt; inactive means no such curve, though single readings can be large; an effect the other way counts as inactive or inconclusive.

SMILES	DT40 TDP1 no CPT	HepG2 tox	TDP1 cell CPT	S-ASM inh	IL-1B inflam inh	TGFb SMAD3 inh
Cc1nnsc1C(=O)Oc1ccc(C#N)cc1	-14%	-11%	-1%	x	x	9%
COc1cccc(NC(=S)N2CCC(c3ccc(C)cc3)C2)c1 (stereo not given)	7.3µM*	-26%	12µM*	-5%	-78*	-16%
CN1C(=S)N(c2ccccc2)C(=O)/C1=C/c1ccco1	u	3%	u	-2%	2	0%
Cc1c(/C=N/n2cnnc2)c2ccccc2n1CCOc1ccc(Cl)cc1	u	-40%	u	35µM*	0	-2%
Cc1ccc2nc(Cl)c(/C=N/Nc3ccc(C(=O)O)cc3)cc2c1	u	-36%	-6%	146%	30	1%
Cc1ncc2c(c1CNC(=O)CN1CCCC1)CCN(C(=O)c1ccc(F)cc1F)C2	-16%	x	-6%[9.04 µM]	x	x	x
O=C(NC(c1ccc(F)cc1)c1ccc2ccccc2n1)C1CCN(CCOc2ccc(F)cc2)CC1 (stereo not given)	8.2µM*	16µM*	8.2µM*	x	u	11µM*
CCOC(=O)NC(c1ccc(C(C)C)cc1)C(Cl)(Cl)Cl (stereo not given)	-9%	15%	0%	1%	0	-3%
O=C(CSc1n[nH]c(=O)[nH]c1=O)NC1CCCCC1	8%	-8%	-3%	4%	-14	-8%
CCN1CCOC(CC(=O)Nc2ccc([N+](=O)[O-])cc2)C1=O (stereo not given)	u	20µM*	15µM*	2%	-2	0%
Cc1cc(Nc2cccc(C(F)(F)F)c2)nc2ccc(NC(=O)c3cncc(Br)c3)cc12	5.2µM*	10µM*	5.8µM*	x	x	u
O=C(c1cc2nc(-c3cccs3)cc(C(F)(F)F)n2n1)N1CCCc2ccccc21	u	3%	18µM*	17%	10	-8%
COc1cccc(-c2cc(C(=O)N/N=C/c3cccc(OC)c3OC)c3ccccc3n2)c1	4.6µM*	-12%	21µM*	0%	-13	-4%
O=C(CSc1cccc[n+]1[O-])NC(=O)c1ccc(OC(F)F)cc1	-6%	-1%	2%	-1%	25	18%
Cc1ccccc1NC(=O)CSc1nc2ccc(NC(=O)c3ccccc3)cc2s1	16µM*	-2%	u	x	x	u
CC1(C)OC(=O)N(c2ccccc2)C12C=Cc1cc(Br)ccc1O2 (stereo not given)	u	-44%	u	u	u	u
N#Cc1ccc(-c2ccc(OCC(=O)NCCc3ccccc3)cc2)cc1	12µM*	-15%	u	-3%	6	-6%
CNC(=S)N=Nc1c(O)[nH]c2ccc(C(C)C)cc12	18µM*	-7%	u	-17%	0	-19%
CC(C)CNC(=O)c1nn(Cc2ccccc2)c(=O)c2ccccc12	-20%	-1%	u	-8%	50	1%
Oc1ccc(Nc2ccnc3cc(Cl)ccc23)cc1	21µM*	-29%	u	-2%	-74*	u
CCCCC(C(=O)O)C(C)CC(=O)NNC(=O)c1ccco1 (stereo not given)	5%	4%	7%	-2%	0	-21%
Cc1ccc(S(=O)(=O)N2CCN(C(=O)c3c(C)nn(-c4ccccc4)c3Cl)CC2)cc1	u	-2%	u	0%	-54*	1%
